16 sequences from publication PMC11006913 can be followed below.

Experiment in all cases: PBM; 200 nM protein, PBS
What all share (conditions): dsDNA, one strand shown

Test [1] has as its target CRX (Homo sapiens, UniProt O43186 26-111).
In test [2] the target is CRX (Homo sapiens, UniProt O43186 26-111, E42D).
A further test deals with T1, NKX2-6 (Homo sapiens, UniProt A6NCS4 118-204, R150C).
T1 sequence: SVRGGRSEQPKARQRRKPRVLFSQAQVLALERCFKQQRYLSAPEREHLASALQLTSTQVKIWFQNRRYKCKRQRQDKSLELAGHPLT

In test [3] the target is VAX1 (Homo sapiens, UniProt Q5SQQ9 86-172).
Chain of VAX1 (Homo sapiens, UniProt Q5SQQ9 86-172) (Q5SQQ9 86-172): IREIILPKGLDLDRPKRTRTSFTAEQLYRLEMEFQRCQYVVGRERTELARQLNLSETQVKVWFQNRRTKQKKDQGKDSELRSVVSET
The target in test [4] is VAX1 (Homo sapiens, UniProt Q5SQQ9 86-172, T142I).
Chain of VAX1 (Homo sapiens, UniProt Q5SQQ9 86-172, T142I) (Q5SQQ9 86-172 T142I): as the sequence (Q5SQQ9 86-172) above, with T57I counted along it
For test [5], the target named is CRX (Homo sapiens, UniProt O43186 26-111, R41L).
Chain of CRX (Homo sapiens, UniProt O43186 26-111, R41L) (O43186 26-111 R41L): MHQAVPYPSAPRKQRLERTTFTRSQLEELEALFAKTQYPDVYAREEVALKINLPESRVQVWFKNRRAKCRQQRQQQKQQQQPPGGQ
In test [6] the target is VAX1 (Homo sapiens, UniProt Q5SQQ9 86-172, K157R).
Chain of VAX1 (Homo sapiens, UniProt Q5SQQ9 86-172, K157R) (Q5SQQ9 86-172 K157R): as the sequence (Q5SQQ9 86-172) above, with K72R counted along it
In test [7] the target is HOXA7 (Homo sapiens, UniProt P31268 116-202).
Chain of HOXA7 (Homo sapiens, UniProt P31268 116-202) (P31268 116-202): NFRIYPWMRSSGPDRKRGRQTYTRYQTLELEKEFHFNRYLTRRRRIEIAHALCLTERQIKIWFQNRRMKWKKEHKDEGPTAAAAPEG
For test [8], the target named is HOXA7 (Homo sapiens, UniProt P31268 116-202, W177C).
Chain of HOXA7 (Homo sapiens, UniProt P31268 116-202, W177C) (P31268 116-202 W177C): as the sequence (P31268 116-202) above, with W62C counted along it
The target in test [9] is HOXC10 (Homo sapiens, UniProt Q9NYD6 254-340).
Chain of HOXC10 (Homo sapiens, UniProt Q9NYD6 254-340) (Q9NYD6 254-340): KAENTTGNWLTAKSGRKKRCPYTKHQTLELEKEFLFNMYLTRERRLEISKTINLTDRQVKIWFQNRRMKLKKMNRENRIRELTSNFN
Test [10] has as its target ALX3 (Homo sapiens, UniProt O95076 139-225, N203Q).
For test [11], the target named is HOXC10 (Homo sapiens, UniProt Q9NYD6 254-340, K271E).
Chain of HOXC10 (Homo sapiens, UniProt Q9NYD6 254-340, K271E) (Q9NYD6 254-340 K271E): as the sequence (Q9NYD6 254-340) above, with K18E counted along it
The target of a further test is PITX2 (Homo sapiens, UniProt Q99697 72-157).
Test [12] has as its target ALX1 (Homo sapiens, UniProt Q15699 118-204, L144V).
Test [13] deals with ALX1 (Homo sapiens, UniProt Q15699 118-204, L144R).
Chain of ALX1 (Homo sapiens, UniProt Q15699 118-204, L144R) (Q15699 118-204 L144R): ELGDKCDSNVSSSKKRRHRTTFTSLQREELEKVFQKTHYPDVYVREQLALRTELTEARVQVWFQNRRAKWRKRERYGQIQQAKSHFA
Test [14] concerns the target ALX1 (Homo sapiens, UniProt Q15699 118-204).
Test [15] deals with MSX2 (Homo sapiens, UniProt P35548 130-214, R199I).
Chain of MSX2 (Homo sapiens, UniProt P35548 130-214, R199I) (P35548 130-214 R199I): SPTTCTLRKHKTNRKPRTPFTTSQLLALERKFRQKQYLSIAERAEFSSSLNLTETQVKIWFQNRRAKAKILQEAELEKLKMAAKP
Test [16] concerns the target MSX2 (Homo sapiens, UniProt P35548 130-214).
Test [17] has as its target MSX2 (Homo sapiens, UniProt P35548 130-214, F161Y).
Test [18] has as its target ALX3 (Homo sapiens, UniProt O95076 139-225).
In test [19] the target is ALX3 (Homo sapiens, UniProt O95076 139-225, L168Q).
Chain of ALX3 (Homo sapiens, UniProt O95076 139-225, L168Q) (O95076 139-225 L168Q): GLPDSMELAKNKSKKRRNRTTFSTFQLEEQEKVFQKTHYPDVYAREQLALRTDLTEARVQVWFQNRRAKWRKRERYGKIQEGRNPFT
Test [20] has as its target ALX3 (Homo sapiens, UniProt O95076 139-225, L168V).
Test [21] has as its target ALX3 (Homo sapiens, UniProt O95076 139-225, N203S).

Chain of CRX (Homo sapiens, UniProt O43186 26-111) (O43186 26-111): as the sequence (O43186 26-111 R41L) above, with L16R counted along it
Chain of ALX3 (Homo sapiens, UniProt O95076 139-225, N203Q) (O95076 139-225 N203Q): as the sequence (O95076 139-225 L168Q) above, with Q30L, N65Q counted along it
Chain of CRX (Homo sapiens, UniProt O43186 26-111, E42D) (O43186 26-111 E42D): as the sequence (O43186 26-111 R41L) above, with L16R, E17D counted along it
Chain of ALX3 (Homo sapiens, UniProt O95076 139-225, N203S) (O95076 139-225 N203S): as the sequence (O95076 139-225 L168Q) above, with Q30L, N65S counted along it
Chain of ALX3 (Homo sapiens, UniProt O95076 139-225, L168V) (O95076 139-225 L168V): as the sequence (O95076 139-225 L168Q) above, with Q30V counted along it
Chain of ALX3 (Homo sapiens, UniProt O95076 139-225) (O95076 139-225): as the sequence (O95076 139-225 L168Q) above, with Q30L counted along it
Chain of ALX1 (Homo sapiens, UniProt Q15699 118-204, L144V) (Q15699 118-204 L144V): as the sequence (Q15699 118-204 L144R) above, with R27V counted along it
Chain of ALX1 (Homo sapiens, UniProt Q15699 118-204) (Q15699 118-204): as the sequence (Q15699 118-204 L144R) above, with R27L counted along it
Chain of MSX2 (Homo sapiens, UniProt P35548 130-214) (P35548 130-214): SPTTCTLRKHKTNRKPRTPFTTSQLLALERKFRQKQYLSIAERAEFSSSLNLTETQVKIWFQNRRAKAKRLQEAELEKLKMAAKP
Chain of MSX2 (Homo sapiens, UniProt P35548 130-214, F161Y) (P35548 130-214 F161Y): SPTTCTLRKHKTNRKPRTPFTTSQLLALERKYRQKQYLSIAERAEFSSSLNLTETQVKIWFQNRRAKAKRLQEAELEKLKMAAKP

Take GATTAACA: the binding signal in the test with CRX [1] is 12.9 upbm affinity estimate (log intensity, higher = more binding, comparable within an allelic series); in the test with CRX [2], 12.5 upbm affinity estimate (log intensity, higher = more binding, comparable within an allelic series).
On to AGGCCTTA, for which the binding signal with CRX [1] is 10.1 upbm affinity estimate (log intensity, higher = more binding, comparable within an allelic series); with CRX [2], 9.82 upbm affinity estimate (log intensity, higher = more binding, comparable within an allelic series).
On to CGGCACGA, for which the binding signal is 8.45 upbm affinity estimate (log intensity, higher = more binding, comparable within an allelic series) with CRX [1]; 9.55 upbm affinity estimate (log intensity, higher = more binding, comparable within an allelic series) in the test with NKX2-6; 8.43 upbm affinity estimate (log intensity, higher = more binding, comparable within an allelic series) with CRX [2]; 6.96 upbm affinity estimate (log intensity, higher = more binding, comparable within an allelic series) with VAX1 [3]; 7.11 upbm affinity estimate (log intensity, higher = more binding, comparable within an allelic series) with VAX1 [4]; 8.41 upbm affinity estimate (log intensity, higher = more binding, comparable within an allelic series) with CRX [5]. In the test with VAX1 [6], the binding signal is 7.16 upbm affinity estimate (log intensity, higher = more binding, comparable within an allelic series).
With GACCGACA, the binding signal with CRX [1] was 8.43 upbm affinity estimate (log intensity, higher = more binding, comparable within an allelic series); with HOXA7 [7] it was 8.51 upbm affinity estimate (log intensity, higher = more binding, comparable within an allelic series); with CRX [2], 8.36 upbm affinity estimate (log intensity, higher = more binding, comparable within an allelic series); in the test with HOXA7 [8] it was 8.57 upbm affinity estimate (log intensity, higher = more binding, comparable within an allelic series); in the test with CRX [5], 8.31 upbm affinity estimate (log intensity, higher = more binding, comparable within an allelic series).
As to ACTATCCG, the binding signal with CRX [1] is 9.31 upbm affinity estimate (log intensity, higher = more binding, comparable within an allelic series); with CRX [2], 9.26 upbm affinity estimate (log intensity, higher = more binding, comparable within an allelic series).
CCTTATTA: the binding signal in the test with CRX [1] is 11 upbm affinity estimate (log intensity, higher = more binding, comparable within an allelic series); in the test with HOXC10 [9], 11.3 upbm affinity estimate (log intensity, higher = more binding, comparable within an allelic series); in the test with CRX [2], 10.9 upbm affinity estimate (log intensity, higher = more binding, comparable within an allelic series); with ALX3 [10], 8.6 upbm affinity estimate (log intensity, higher = more binding, comparable within an allelic series); with HOXC10 [11], 11.2 upbm affinity estimate (log intensity, higher = more binding, comparable within an allelic series); in the test with CRX [5] it was 10.4 upbm affinity estimate (log intensity, higher = more binding, comparable within an allelic series).
Regarding GGATTATA, the binding signal with CRX [1] was 13.5 upbm affinity estimate (log intensity, higher = more binding, comparable within an allelic series); with CRX [2] it was 13.6 upbm affinity estimate (log intensity, higher = more binding, comparable within an allelic series); with PITX2 it was 13.2 upbm affinity estimate (log intensity, higher = more binding, comparable within an allelic series); with CRX [5], 13.7 upbm affinity estimate (log intensity, higher = more binding, comparable within an allelic series).
For the sequence AAATCTGC, the binding signal was 10.8 upbm affinity estimate (log intensity, higher = more binding, comparable within an allelic series) in the test with CRX [1]; 10.6 upbm affinity estimate (log intensity, higher = more binding, comparable within an allelic series) in the test with CRX [2]; 8.09 upbm affinity estimate (log intensity, higher = more binding, comparable within an allelic series) with ALX1 [12]; 8 upbm affinity estimate (log intensity, higher = more binding, comparable within an allelic series) with ALX1 [13]; 10.6 upbm affinity estimate (log intensity, higher = more binding, comparable within an allelic series) with CRX [5]; 8.23 upbm affinity estimate (log intensity, higher = more binding, comparable within an allelic series) with ALX1 [14].
As to CAGGATTA, the binding signal with CRX [1] was 13.1 upbm affinity estimate (log intensity, higher = more binding, comparable within an allelic series); in the test with CRX [2] it was 13.2 upbm affinity estimate (log intensity, higher = more binding, comparable within an allelic series); in the test with PITX2 it was 12.9 upbm affinity estimate (log intensity, higher = more binding, comparable within an allelic series); with CRX [5], 13 upbm affinity estimate (log intensity, higher = more binding, comparable within an allelic series).
On to CGCGCCAG, for which the binding signal was 8.61 upbm affinity estimate (log intensity, higher = more binding, comparable within an allelic series) with CRX [1]; 8.52 upbm affinity estimate (log intensity, higher = more binding, comparable within an allelic series) with CRX [2]; 9.5 upbm affinity estimate (log intensity, higher = more binding, comparable within an allelic series) with MSX2 [15]; 9.73 upbm affinity estimate (log intensity, higher = more binding, comparable within an allelic series) with MSX2 [16]; 9.71 upbm affinity estimate (log intensity, higher = more binding, comparable within an allelic series) with MSX2 [17]; 8.44 upbm affinity estimate (log intensity, higher = more binding, comparable within an allelic series) with CRX [5].
In the case of GGGGCTTA, the binding signal in the test with CRX [1] was 12.8 upbm affinity estimate (log intensity, higher = more binding, comparable within an allelic series); in the test with CRX [2], 12.7 upbm affinity estimate (log intensity, higher = more binding, comparable within an allelic series); with PITX2, 12.4 upbm affinity estimate (log intensity, higher = more binding, comparable within an allelic series).
Turning to GAGACTGC, the binding signal with CRX [1] was 8.28 upbm affinity estimate (log intensity, higher = more binding, comparable within an allelic series); in the test with CRX [2], 8.22 upbm affinity estimate (log intensity, higher = more binding, comparable within an allelic series); with ALX3 [10], 7.74 upbm affinity estimate (log intensity, higher = more binding, comparable within an allelic series); with ALX3 [18], 7.6 upbm affinity estimate (log intensity, higher = more binding, comparable within an allelic series); with ALX3 [19] it was 7.71 upbm affinity estimate (log intensity, higher = more binding, comparable within an allelic series); with ALX3 [20], 7.72 upbm affinity estimate (log intensity, higher = more binding, comparable within an allelic series). Moreover, the binding signal with CRX [5] was 8.35 upbm affinity estimate (log intensity, higher = more binding, comparable within an allelic series); with ALX3 [21], 7.73 upbm affinity estimate (log intensity, higher = more binding, comparable within an allelic series).
Regarding CTCCGCGC, the binding signal with CRX [1] is 8.47 upbm affinity estimate (log intensity, higher = more binding, comparable within an allelic series); in the test with CRX [2], 8.47 upbm affinity estimate (log intensity, higher = more binding, comparable within an allelic series); with ALX3 [10], 7.75 upbm affinity estimate (log intensity, higher = more binding, comparable within an allelic series); with ALX3 [18], 7.82 upbm affinity estimate (log intensity, higher = more binding, comparable within an allelic series); with ALX3 [19] it was 7.71 upbm affinity estimate (log intensity, higher = more binding, comparable within an allelic series); with ALX3 [20], 7.69 upbm affinity estimate (log intensity, higher = more binding, comparable within an allelic series). Moreover, the binding signal with CRX [5] was 8.43 upbm affinity estimate (log intensity, higher = more binding, comparable within an allelic series); with ALX3 [21], 7.76 upbm affinity estimate (log intensity, higher = more binding, comparable within an allelic series).
As for TAATCCGA, the binding signal with CRX [1] is 13.6 upbm affinity estimate (log intensity, higher = more binding, comparable within an allelic series); with CRX [2] it was 13.6 upbm affinity estimate (log intensity, higher = more binding, comparable within an allelic series); with PITX2, 13.1 upbm affinity estimate (log intensity, higher = more binding, comparable within an allelic series); in the test with CRX [5] it was 13.5 upbm affinity estimate (log intensity, higher = more binding, comparable within an allelic series).
CTAATCCC: the binding signal was 13.5 upbm affinity estimate (log intensity, higher = more binding, comparable within an allelic series) with CRX [1]; 13.6 upbm affinity estimate (log intensity, higher = more binding, comparable within an allelic series) with CRX [2]; 13.4 upbm affinity estimate (log intensity, higher = more binding, comparable within an allelic series) in the test with PITX2; 13.4 upbm affinity estimate (log intensity, higher = more binding, comparable within an allelic series) with CRX [5].
For CGGATTAA, the binding signal with CRX [1] was 13.7 upbm affinity estimate (log intensity, higher = more binding, comparable within an allelic series); with CRX [2], 13.8 upbm affinity estimate (log intensity, higher = more binding, comparable within an allelic series); with PITX2, 13.4 upbm affinity estimate (log intensity, higher = more binding, comparable within an allelic series); with CRX [5], 13.7 upbm affinity estimate (log intensity, higher = more binding, comparable within an allelic series).
